This is an account of results in the OligoGym collection.
Further: reference of the scale not given here.

The first test concerns the target ADAP1. The experiment in a line: pooled miR-30 sensor sort-seq; sequence = guide strand. The note with it: shRNA.
In the case of TAGGGCTCCTGCTTCTCCGGGT, the sensor-assay potency score (higher = more potent) was found to be 0.35.

TAGATGAAGATGTTACGGGTGC yielded a sensor-assay potency score (higher = more potent) of -0.0419.

Regarding AAACAGAAACTTGCGGTCGGGC, the sensor-assay potency score (higher = more potent) is -0.903. Still for that read-out and setting: the result for TCTGTCAGCACAAACTTCCGGC reads 0.0597; that for TTGAAGTACATGAGCCTGCGGT, -0.124. Still for that read-out and setting: the result for TCGTTCTGTCAGCACAAACTTC reads -1.49; that for TTCTGTTGAAATACTTCAGAGC, -0.664; that for TTCTGTCAGCACAAACTTCCGG, -0.508. As to ATTTCTGTTGAAATACTTCAGA, the sensor-assay potency score (higher = more potent) was -1.12. The same measure, in the same setting: next, TCTTTGAAGTACATGAGCCTGC: 0.0128; TGAAATACTTCAGAGCACCCTC: -0.32.

Turning to TTCACCTTGCTGACCTGGGGGA, the sensor-assay potency score (higher = more potent) is -0.267.

For a further test, the target named is ADCYAP1. The test is described as above. The note with it: shRNA.
The sequence TTAACCCTTTGTTTATACCTCT returned a sensor-assay potency score (higher = more potent) of -0.397. The same measure, in the same setting: next, TAGCGGCTGTAGCTGTCCGTGA: -1.1; TATCCCATAGACCAGCAGGGCC: -1.32.
